# KKLEB cytotox: CF airway cell cytotoxicity counter-screen; KKLEB CF airway cells viability, ATPlite luminescence, overnight; hits give low values; cells stimulated with P. aeruginosa culture filtrate; 360,000 compounds, 0.36% hits; activity change (cytotoxicity), % at 5 µM;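 active means corrected activity change at or below -50% at 5 µM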
# C8 TRAIL sens: caspase-8 TRAIL sensitization | 360,000 compounds, 1% hits | NB7+C8 cells + TRAIL, ATPlite viability luminescence | inhibition (viability loss, TRAIL sensitization), % at 10 µM | AID 624354;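 active means compounds causing at least 50% loss of cell viability in the single-dose screen, relative to plate controls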
# iPSC survival up: increases survival of single human iPS cells; survival enhancement, % at 20 µM; 360,000 compounds, 0.044% hits; hiPSC single-cell survival, ATPlite luminescence; 100% = ROCK inhibitor wells, 0% = DMSO; in the data active means survival enhancement above about 18%;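 further: cells exposed to compounds for 16 hours before the ATP read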
# CF NFkB inh: cystic fibrosis NF-kB activation inhibition. KKLEB NF-kB-GFP reporter, PAF-induced, GFP fluorescence overnight. 360,000 compounds, 0.86% hits. inhibition, % at 5 µM;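 active means at least 50% inhibition at 5 µM, scaled per plate between neutral and stimulator controls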;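 further: PAF is a Pseudomonas aeruginosa culture filtrate used as stimulus; plate controls were PAF-stimulated DMSO wells for no effect and unstimulated DMSO wells for full effect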
# HIF-2a inh: HIF-2a inhibition; 786-0 RCC cells HIF-2a reporter, luciferase luminescence, overnight; inhibition, % at 18.8 µM; 360,000 compounds, 0.72% hits; AID 624352;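 active means inhibition of the luminescence signal of 40% or more relative to plate controls, in a single-dose primary screen at 18.75 µM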
# PPC-1+TRAIL kill: kills PPC-1 cancer cells in the presence of TRAIL. 220,000 compounds, 0.41% hits. cell killing (% activity), % at 4 µM or 5 µM. PPC-1 cells + TRAIL, ATPLite viability luminescence;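 active means cell killing above 50% in the first pass at 4 µM, then a duplicate retest at 5 µM averaging 50% or more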;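 further: plate controls were cells with TRAIL plus DMSO for no effect and medium-only wells lacking cells for full effect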
# * = called active by the depositor; x = no result shown. Sampled rows, rich in hits. Any-hit rate of the full collection: about 2.2%.
SMILES,KKLEB cytotox,C8 TRAIL sens,iPSC survival up,CF NFkB inh,HIF-2a inh,PPC-1+TRAIL kill
O=C(CCl)Nc1ccc(Oc2cnc3ccccc3n2)cc1,-1.5,92.8*,-3.2,15.9,-58.2,-18.7
CS(=O)(=O)c1ccc(C(=O)OCC(=O)N2CCN(CCC3CCCCC3)CC2)cc1[N+](=O)[O-],-85.1*,88.7*,2.2,100.9*,80.2*,x
CSc1ccc(C2NN=C(c3ccccc3)S2)cc1 (centres undefined),-61.0*,84.0*,-1.0,-10.8,-85.2,x
O=C(NC1(C(=O)O)CCCC1)c1ccccc1,2.5,-8.0,3.5,8.2,14.5,x
Cc1nc(Cl)c(C(=O)NCc2ccccc2)c(C)c1Cl,-4.3,13.1,-0.2,-6.4,-5.5,23.5
NC(Cc1ccccc1)c1csc(NC(=O)Nc2ccccc2Oc2ccccc2)n1 (centres undefined),-12.8,74.6*,-4.0,6.6,20.2,x
Cc1onc(-c2ccccc2Cl)c1C(=O)NCc1cccnc1,5.6,-4.7,1.1,-21.2,7.8,30.6
C[C@H](CO)N1C[C@H](C)[C@@H](CN(C)C(=O)NC2CCCCC2)Oc2c(NC(=O)Cc3ccccc3)cccc2C1=O,-2.1,-24.0,-0.5,-8.7,-1.5,x
CCCN1CCC(NC(=O)CC2C(=O)NCCN2Cc2ccccc2C)CC1 (centres undefined),-13.8,5.7,-0.1,17.9,14.3,x
O=C(CCN1C(=O)/C(=C\c2ccccc2)SC1=S)N1CCCCC1,-0.5,3.3,-0.6,33.2,45.3*,x
CCc1ccc(/C=C/C(=O)C2C(=O)c3ccccc3C2=O)cc1,11.8,91.4*,-0.9,-20.5,-134.0,23.6
COc1cc2nc(Nc3ccc(C)c(Cl)c3)nc(N)c2cc1OC,-51.4*,38.0,-0.5,-1.1,-18.9,x
C[C@@]12CCC=C[C@H]1[C@H](c1ccc(/C=C/c3ccccc3)cc1F)N(Cc1ccccc1)C2=O,-9.4,15.0,-2.6,22.5,19.4,10.4
Clc1ccc(-c2csc3ncnc(NCCN4CCOCC4)c23)cc1,-12.6,-6.1,0.8,44.1,21.7,-0.3
FC(F)(F)c1cc(Cl)c2nc(-c3ccccc3)cn2c1,10.8,51.2*,-3.4,-5.6,-177.0,7.5
Clc1ccc(-c2nc3n(n2)Cc2ccccc2-3)cc1,-22.1,58.8*,-4.0,-12.4,-189.0,21.7
Cn1c(=O)[nH]c(=O)c2c1nc(N1CCCCC1)n2CC(O)COc1ccccc1 (centres undefined),-5.3,-12.5,-0.1,6.0,14.6,x
CCCCCCCCCCOC(=O)Cn1c(COc2ccccc2)[n+](C)c2ccccc21,-61.8*,5.9,-0.1,71.2*,-12.0,x
CCc1ccc(S(=O)(=O)Nc2cc(SCC(=O)O)c(O)c3ccccc23)cc1,4.5,-12.8,-2.9,63.7*,-1.5,26.5
O=C(CSc1ncnc2nc[nH]c12)c1ccccc1,-2.9,24.4,-2.5,11.9,-155.7,5.0
CCCCOc1ccc(Nc2cc(Cl)ccc2C(=O)O)cn1,4.3,-14.3,0.6,5.0,13.8,13.4
O=C(NCCc1ccccc1)C1CCC(CNS(=O)(=O)c2cccc3cccnc23)CC1 (centres undefined),1.1,5.4,1.5,-15.8,-35.8,-3.6
N#Cc1c(C#N)c(SSc2c(C#N)c(C#N)c(N)n2-c2ccccc2)n(-c2ccccc2)c1N,-88.9*,79.0*,0.0,88.3*,7.2,x
Cc1ccc(N(C(=O)c2csnn2)C(C(=O)NC2CCCC2)c2ccccn2)cc1 (centres undefined),6.2,10.6,-0.3,-8.4,-14.2,x
OCC1OC(n2cnc3c(SCc4ccccc4)ncnc32)C(O)C1O (centres undefined),-2.3,55.1*,0.8,-26.6,-67.2,x
SMILES,KKLEB cytotox,C8 TRAIL sens,iPSC survival up,CF NFkB inh,HIF-2a inh,PPC-1+TRAIL kill
CCC(O)(CC)C(=O)NN(C(=O)CCl)c1ccccc1,2.0,18.6,-1.8,-7.0,-0.2,-5.5
CC1(C)C2CCC1(CS(=O)(=O)NCc1ccc(S(N)(=O)=O)cc1)C(=O)C2 (centres undefined),7.9,-5.6,-0.2,10.3,9.6,x
O=C(Nc1cccc(C(F)(F)F)c1)Nc1nnc([C@H]2C[C@H](O)[C@@H](CO)O2)s1,-9.4,-7.0,-1.4,10.2,15.7,x
O=C1C(C=Nc2ccc(F)cc2)=C(O)c2ccccc21,-9.1,56.6*,-1.7,-14.8,-215.1,21.5
COc1ccc(-c2cc(C(=O)N/N=C/c3cccnc3)c3ccccc3n2)cc1,-15.6,54.1*,-0.5,3.6,-168.4,x
CC(=O)Nc1ccc2nc(NC(=O)c3ccc([N+](=O)[O-])o3)sc2c1,-23.9,39.9,0.0,81.1*,-18.3,x
Cc1cc(C)c2c(=O)[nH]c(SCc3ccccc3)nc2n1,-4.5,-6.0,-2.0,28.5,18.7,-1.1
Nn1c(COc2ccccc2F)nnc1SCC(=O)NC1CC1,7.4,-6.8,0.9,-3.2,-8.8,x
CCN1C(=O)[C@@H]2Cc3c([nH]c4ccccc34)C(c3cc(OC)c(OC)c(OC)c3)N2C1=S (some centres undefined),-5.1,16.1,-0.4,-100.2,13.5,x
CC(C)NC(=O)C1(C)CCN1C(=O)C1(c2ccccc2)CCCC1 (centres undefined),1.6,1.7,7.7,-8.2,3.3,x
O=C(NCc1ccccc1Br)c1cccc2c1C(=O)c1ccc(-c3ccc(OC(F)(F)F)cc3)cc1S2(=O)=O,-18.6,53.9*,-2.2,12.8,5.3,x
COc1ccc(-c2cn3cc(C)ccc3n2)cc1Br,-45.7,75.3*,-3.6,-41.0,-109.1,87.0*
Oc1cccc(/C=N/Nc2cccc3cccnc23)c1,-30.9,54.2*,-2.8,-12.1,-79.2,33.0
COc1ccc2nc(NC(=O)c3cccc(N4C(=O)CCC4=O)c3)sc2c1,-4.0,57.6*,-3.2,-11.1,-47.6,x
c1ccc(-c2ncc(CSc3nncn3-c3ccccc3)s2)cc1,9.4,12.9,-0.1,-18.8,-13.4,-11.7
O=c1[nH]c2ccccc2c(O)c1SCCO,2.2,-3.1,-2.3,-12.5,15.6,3.6
Nc1ncnc(N)c1NC(=O)c1cc(Cl)c(OCc2ccccc2)c(Cl)c1,2.4,3.6,-0.1,-18.7,10.5,x
C=CC(=O)N1C/C(=C/c2ccccc2)C(=O)/C(=C\c2ccccc2)C1,-42.0,92.2*,8.8,81.3*,91.4*,x
C[n+]1ccccc1/C=C1\Sc2ccccc2N1CCO,9.5,-0.9,-0.4,-28.8,5.8,x
CCOC(=O)N1CCC(NC(=O)CC2C(=O)NCCN2Cc2cccc(F)c2F)CC1 (centres undefined),5.3,-7.8,-0.3,-14.8,3.2,x
CCOC(=O)CN1C(=O)C2(OCCCO2)c2cc(Br)ccc21,4.0,-2.8,0.0,-10.2,23.8,x
Cc1ccc(S(=O)(=O)N2CCC(C(=O)NCCN3CCOCC3)CC2)cc1,9.1,-17.7,4.5,2.5,8.3,x

# High-throughput results: PubChem, Sanford-Burnham Center for Chemical Genomics
